Measurements: PubChem BioAssay (NCI)
Several values for one entry are separate records, joined by “and”; a condition that tells them apart may be missing. Equal entries are not always repeated. Compounds without any hit were thinned out: in the full panel of roughly 83,000, 20% have a hit.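 Percent growth is the endpoint: 0 to 100 indicates growth inhibition (40 means 60% inhibition), 0 means no net growth, and negative values indicate cell death.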 Activity calls are given as the source filed them. The calls were made as follows: active = growth percent below 10; inactive = the rest.

Columns and labels:
Assay in all cases: NCI-60 one-dose screen, 48 h (100 = growth as untreated, 0 = no growth, -100 = all killed)
Details in all cases: 10 µM unless noted
[1] = system: SK-MEL-2 melanoma
[2] = system: EKVX NSCLC
[3] = system: SN12C renal
[4] = system: UO-31 renal
[5] = system: TK-10 renal
[6] = system: ACHN renal
[7] = system: CAKI-1 renal
[8] = system: A498 renal
[9] = system: CCRF-CEM leukemia
[10] = system: MOLT-4 leukemia

Measured: growth

CC(=O)c1ccc2c(N)c(C(=O)Nc3ccc(C(F)(F)F)cc3)sc2n1
inactive: [1] 67.7% | [2] 40.7% | [3] 73% | [4] 73.8% | [5] 67% | [6] 66.2% | [7] 56.9% | [8] 126% | [9] 60.9% | [10] 32.7%

CCOC(=O)c1ccc(NC(=S)NC(=O)c2cccc(NC(=O)c3ccc(C)cc3)c2)cc1
inactive: [1] 88.9% | [2] 74.7% | [3] 31% | [4] 63.9% | [5] 89.2% | [6] 75.5% | [7] 76.8% | [8] 105% | [9] 78.3% | [10] 70.4%

Cc1ccc(C(=O)Nc2cc(-c3ccccc3)cc(C(F)(F)F)c2)cc1C#Cc1cnc2cccnn12
inactive: [1] 58.7% | [2] 63% | [3] 65.9% | [4] 56.5% | [5] 79.3% | [6] 59.9% | [7] 70.4% | [8] 133% | [9] 38.1% | [10] 35.5%

O=C(c1ccc(O)cc1)C1[C@H](c2ccc(Cl)cc2)[C@@H](c2ccccc2)NC12C(=O)Nc1ccc(Br)cc12 (stereo partly drawn)
active: [1] -76.1% | [2] -5.33% | [3] -92.6% | [4] -25.7% | [5] 1.72% | [6] 0.788% | [7] 3.93% | [8] -15.5% | [9] -11.1% | [10] -34.2%

Fc1cccc(CNc2nc(SCCN3CCOCC3)nc3c2cnn3CC(Cl)c2ccc(Br)cc2)c1 (stereo not drawn)
inactive: [1] 13.5% | [2] 41.1% | [3] 36.5% | [5] 46.7% | [6] 17.3% | [7] 26.7% | [8] 57.2%
active: [4] -3.52% | [9] 6.67% | [10] -23.8%

O=C(N/N=C/c1c[nH]c2ccccc12)Nc1ccc(F)c(Cl)c1
inactive: [2] 40.9% | [3] 42.1% | [4] 37.1% | [5] 80.6% | [6] 41.7% | [7] 32.1% | [8] 66.6% | [9] 12.9% | [10] 10.4%
active: [1] -9.22%

COc1ccc2c(c1)C(Sc1ccc(Cl)cc1)c1c(nc(N)c(C#N)c1N)O2 (stereo not drawn)
inactive: [1] 79.5% | [2] 43.8% | [3] 55.7% | [4] 26.5% | [5] 99.1% | [6] 60.1% | [7] 51.9% | [8] 84.4%
active: [9] -10.6% | [10] -1.37%

CCCN(CCC)S(=O)(=O)c1ccc(C(=O)O)cc1.CCCN(CCC)S(=O)(=O)c1ccc(C(=O)O)cc1.[Cl][Pt+2][Cl].[NH2-].[NH2-]
inactive: [2] 44.8% | [3] 12.4% | [4] 98.4% | [5] 109% | [6] 13.4% | [7] 32.4% | [8] 91.5% | [9] 50.4%
active: [1] -31.6% | [10] -2.08%

COc1ccc(-c2cc(-c3cc(OC)c(OC)c(OC)c3)[nH]c(=O)c2C#N)cc1
active: [3] 8.1% | [4] -24.9% | [6] -25.4% | [8] -2.4%
inactive: [1] 97.8% | [2] 65.6% | [5] 40.8% | [7] 47% | [9] 76.7% | [10] 80.1%

COc1ccc(N=Nc2c(N)nn3c(-c4ccc(F)cc4)ccnc23)cc1
inactive: [1] 102% | [2] 80.4% | [3] 89% | [4] 99.6% | [5] 106% | [6] 110% | [7] 94.5% | [8] 108% | [9] 59.9% | [10] 85.5%

COC(=O)c1c(C(=O)OC)c2c3ccccc3c3ccccc3n2c1C(=O)C(C)(C)C
inactive: [1] 83.4% | [2] 96.2% | [3] 87.3% | [4] 75.4% | [5] 105% | [6] 82% | [7] 60.7% | [8] 132% | [9] 65.6% | [10] 45.7%

O=C(CSc1nc2sc3c(c2c(=O)n1-c1ccc(Cl)cc1)CCCC3)NNC(=O)c1ccc(F)cc1
inactive: [1] 104% | [2] 63.3% | [3] 40.1% | [4] 56% | [5] 163% | [6] 85.6% | [7] 73.1% | [8] 121% | [9] 73.6% | [10] 81.3%

COc1cc(CNC(=O)C[C@H](C)CCC=C(C)C)ccc1OCc1cn(-c2ccc(Br)cc2)nn1
inactive: [1] 78% | [2] 79% | [3] 71.6% | [4] 62.9% | [5] 109% | [6] 56.4% | [7] 28.8% | [8] 105% | [9] 61.1% | [10] 70%

S=C(Nc1ccc(OCc2nc3ccc(Cl)cc3[nH]2)cc1)NC1CCCCC1
active: [1] -44.9% | [2] -7.76% | [3] -80.6% | [4] -7.63% | [5] -10.8% | [6] -16% | [7] -5.65% | [8] -1.77% | [9] 5.6% | [10] 1.31%

CCCCCCCCc1cccc(CC(=O)Nc2ccc(C)cc2C(=O)O)c1
inactive: [1] 86.3% [25 µM] | [2] 66.5% [25 µM] | [3] 51% [25 µM] | [4] 53.8% [25 µM] | [5] 63.1% [25 µM] | [6] 46.7% [25 µM] | [7] 36.1% [25 µM] | [8] 123% [25 µM] | [9] 26.7% [25 µM] | [10] 17.9% [25 µM]

COc1ccc2c(c1)C(Sc1ccc(F)cc1)c1c(nc(N)c(C#N)c1N)O2 (stereo not drawn)
active: [9] 1.67%
inactive: [1] 97% | [2] 87.1% | [3] 78.5% | [4] 39.8% | [5] 103% | [6] 86.6% | [7] 84.9% | [8] 101% | [10] 53.9%

O=C(CSc1nnc(-c2ccc(-c3nc4ccc(Cl)cc4[nH]3)cc2)o1)Nc1ccc(Cl)cc1
active: [3] -11.6% | [6] -69.3% | [7] -40.3% | [9] 4.89% | [10] 5.53%
inactive: [1] 14.7% | [2] 48.4% | [4] 30.9% | [5] 73.7% | [8] 127%

O=C(Nc1nc2ccc([N+](=O)[O-])cc2s1)Nc1ccccc1F
active: [1] 6.45% | [2] 5.56% | [3] 2.55% | [4] 6.12% | [6] 1.6% | [7] -8.16% | [8] -18.3%
inactive: [5] 17.9% | [9] 15.5% | [10] 15.7%

COC(=O)c1cc(C(=O)CBr)n2c1ccc1c3ccccc3ccc12
active: [10] 6.44%
inactive: [1] 113% | [2] 60.1% | [3] 51.1% | [4] 24.3% | [5] 84.3% | [6] 17.4% | [8] 101% | [9] 14%

CC1=C(C)C(=O)C(NCCN2CCOCC2)=C(Br)C1=O
active: [9] -21% | [10] 0.284%
inactive: [1] 68.9% | [2] 46.4% | [3] 52% | [4] 44.7% | [5] 150% | [6] 62.3% | [8] 124%

NS(=O)(=O)c1ccc(Nc2nc(SCC(=O)c3ccc(F)cc3)nc3ccccc23)cc1
inactive: [1] 48.3% | [2] 39.1% | [3] 53.8% | [4] 29.1% | [5] 80.9% | [6] 49.7% | [8] 94.6% | [9] 26.9% | [10] 16.8%

COc1cc(C=O)ccc1Oc1nc(Nc2ccc(F)cc2)nc(N(C)C)n1
inactive: [1] 62.6% and 85.2% | [2] 76.9% and 60.4% | [3] 92.2% and 58.5% | [4] 67.6% and 48.7% | [5] 84.2% and 86.8% | [6] 105% and 63.3% | [8] 98.6% and 123% | [9] 86.1% and 18.1% | [10] 73.1% and 23.8%

CS(=O)(=O)Nc1cccc(-n2c(COc3ccc(OC(F)(F)F)cc3)nc3ccccc32)c1
inactive: [2] 86.4% and 98% | [3] 113% and 115% | [4] 51.1% and 87.7% | [5] 105% and 111% | [6] 81% and 109% | [7] 61.4% and 99.4% | [8] 98.2% and 127% | [9] 93.3% and 99.8% | [10] 80.3% and 97%

CCCCCCCOc1ccc(S(=O)(=O)Nc2ccc(C)c(F)c2C(=O)O)cc1
inactive: [1] 102% | [2] 95.4% | [3] 94.9% | [4] 75% | [5] 96.2% | [6] 101% | [8] 102% | [9] 81.6% | [10] 98.3%

C/C(=N\Nc1ccc(C(=O)O)cc1)c1cnn(-c2cc(=O)[nH]c3ccc(C)cc23)c1C
inactive: [1] 106% | [2] 93% | [3] 92.6% | [4] 67.9% | [5] 104% | [6] 99.4% | [8] 108% | [9] 93% | [10] 97.8%
